# Test results from PubChem BioAssay (NCATS).
# Where “and” joins values, the source holds several entries; their conditions need not be identical. Equal entries are not always repeated. Records with an inconclusive call do not appear. Calls of active or inactive are those of the source. Calls come from the whole dose curve; as a rule, active = well fitted inhibition curve with a large enough effect; inconclusive = small, poorly fitted or top-dose-only effect; inactive = flat fitted curve, though single readings scatter. Where a SMILES comes first, the peptide text is derived from it. Bridges are numbered along the chain shown (N, C = ends).
# Test system: KB-3-1
# Test: Cytotoxic Profiling of Annotated Libraries Using Quantitative High-Throughput Screening (AID 1296008); note: nearly all actives have a fitted effect of over 60% in size
# Conditions: Five cell lines viability, CellTiter-Glo ATP luminescence, 48-72 h; max response: hits give low values
# Method in brief: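 Compounds were pin-transferred onto cells and incubated 48 or 72 hr at 37 degree Celsius, 95% humidity. CellTiter-Glo was added, plates sat 10 min at room temperature, then ATP-coupled luminescence was imaged as the viability read-out.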
# % is set by controls: 0 for no effect and ±100 for the full control effect; potency is the fitted concentration of half-maximal effect.
SMILES,max response,Potency
CC(=O)OCC(=O)[C@@]1(O)[C@H](C)C[C@H]2[C@@H]3C[C@H](F)C4=CC(=O)C=C[C@]4(C)[C@H]3[C@@H](O)C[C@@]21C,23.1% (inactive),–
CC#CCC(C)[C@H](O)/C=C/[C@@H]1[C@H]2C/C(=C/CCCC(=O)O)C[C@H]2C[C@H]1O (some centres undefined),-19% (inactive),–
CCCCCCCCCC(=O)O,-12.8% (inactive),–
CN1CC(O)c2cc(N=NC(N)=O)c(O)cc21 (centres undefined),-10.6% (inactive),–
NCCCC[C@H](NC(=O)[C@@H]1CCCN1C(=O)[C@@H]1CSSC[C@H](NC(=O)CNC(=O)CNC(=O)CN)C(=O)N[C@@H](Cc2ccc(O)cc2)C(=O)N[C@@H](Cc2ccccc2)C(=O)N[C@@H](CCC(N)=O)C(=O)N[C@@H](CC(N)=O)C(=O)N1)C(=O)NCC(N)=O (H-GGGCYFQNCPKG-NH2; disulfide 4-9),-6.41% (inactive),–
CN=C(NC)NCc1ccccc1,-10.8% (inactive),–
c1ccc2c(CCC3CCNCC3)c[nH]c2c1,-10.3% (inactive),–
CC1(C)S[C@@H]2[C@H](NC(=O)[C@H](N)c3ccccc3)C(=O)N2[C@H]1C(=O)OCOC(=O)[C@@H]1N2C(=O)C[C@H]2S(=O)(=O)C1(C)C,-17% (inactive),–
C[C@@H]1C[C@H]2C3C[C@H](F)C4=CC(=O)C=CC4(C)[C@@]3(F)[C@@H](O)CC2(C)[C@@]1(O)C(=O)COC(=O)C(C)(C)C (some centres undefined),27.2% (inactive),–
CCN1CCCC1CNC(=O)c1cc(S(=O)(=O)CC)ccc1OC (centres undefined),-13.4% (inactive) and -13.1% (inactive),–
C=C1CC2C3CCC4=CC(=O)C=C[C@]4(C)[C@@]3(F)[C@@H](O)C[C@]2(C)[C@@]1(O)C(=O)COC(C)=O (some centres undefined),3% (inactive),–
Cc1ccc(C2(O)CCN(CCCC(=O)c3ccc(F)cc3)CC2)cc1,-11.9% (inactive),–
C/C=C1\NC(=O)[C@H]2CSSCC/C=C/[C@H](CC(=O)N[C@H](C(C)C)C(=O)N2)OC(=O)C(C(C)C)NC1=O (some centres undefined),–,0.0092 µM (active)
CCOc1ccc(N=C(C)Nc2ccc(OCC)cc2)cc1,-26.1% (inactive),–
CN1CCN(C2=Nc3ccccc3Cc3ccccc32)CC1,2.98% (inactive),–
CC1(C)S[C@@H]2[C@H](NC(=O)C(C(=O)Oc3ccc4c(c3)CCC4)c3ccccc3)C(=O)N2[C@H]1C(=O)O (some centres undefined),21.3% (inactive),–
CC(C)(C)NC(=O)[C@H]1CC[C@H]2[C@@H]3CC=C4C=C(C(=O)O)CC[C@]4(C)[C@H]3CC[C@]12C,-6.72% (inactive),–
CN(C(=O)CO)c1c(I)c(C(=O)NCC(O)CO)c(I)c(C(=O)NCC(O)CO)c1I (centres undefined),5.16% (inactive),–
CCN(CC)c1ccc(C(=C2C=CC(=[N+](CC)CC)C=C2)c2ccccc2)cc1,–,1.3 µM (active)
CC(=O)O[C@H]1C[C@@H]2CC[C@@H]3[C@H](CC[C@@]4(C)[C@H]3C[C@H](N3CC[N+](C)(C)CC3)[C@@H]4OC(C)=O)[C@@]2(C)C[C@@H]1N1CC[N+](C)(C)CC1,-0.194% (inactive),–

SMILES,max response,Potency
O=c1[nH]cnc2[nH]cc(CN3CCCCC3)c12,-7.83% (inactive),–
CCCCCCCCCCCCCCCC(=O)OCCC1CCN(CCCN2c3ccccc3Sc3ccc(S(=O)(=O)N(C)C)cc32)CC1,-4.82% (inactive),–
C=Cc1ccccc1,-0.236% (inactive),–
COC(=O)C[C@](O)(CCCC(C)(C)O)C(=O)O[C@@H]1C(OC)=CC23CCCN2CCc2cc4c(cc2[C@H]13)OCO4 (some centres undefined),–,0.058 µM (active)
NCCCC[C@H](NC(=O)[C@@H]1CCCN1C(=O)[C@@H]1CSSC[C@H](N)C(=O)N[C@@H](Cc2ccc(O)cc2)C(=O)N[C@@H](Cc2ccccc2)C(=O)N[C@@H](CCC(N)=O)C(=O)N[C@@H](CC(N)=O)C(=O)N1)C(=O)NCC(N)=O,0.366% (inactive) and -14.6% (inactive),–
Cc1cc(Nc2ccccc2C(=O)O)ccc1Cl,-5.19% (inactive),–
CCCCCCCC/C=C\CCCCCCCC(=O)OC[C@@H](O)[C@H]1OC[C@H](O)[C@H]1O,-11.7% (inactive),–
CCC(=O)OCC(=O)[C@@]1(OC(=O)CC)[C@H](C)C[C@H]2[C@@H]3CCC4=CC(=O)C=C[C@]4(C)[C@@]3(F)[C@@H](O)C[C@@]21C,-9.03% (inactive),–
CC[C@H]1OC(=O)[C@H](C)[C@@H](O[C@H]2C[C@@](C)(OC)[C@@H](O)[C@H](C)O2)[C@H](C)[C@@H](O[C@@H]2O[C@H](C)C[C@H](N(C)C)[C@H]2O)[C@](C)(O)C[C@@H](C)[C@@H]2N[C@@H](COCCOC)O[C@@H]([C@H]2C)[C@]1(C)O,-15.7% (inactive),–
CCOC(=O)COc1ccc2c(C)c(CCN(CC)CC)c(=O)oc2c1,-7.36% (inactive),–
CC(CN(C)C)CN1c2ccccc2S(=O)(=O)c2ccccc21 (centres undefined),23.6% (inactive),–
CCCCCCCCCCCCCCCCCC(=O)OCCO,-9.35% (inactive),–
O=P(O)(O)OC(Cn1cncn1)(Cn1cncn1)c1ccc(F)cc1F,-21.6% (inactive),–
CO[C@H]1[C@@H](O)[C@H](N)[C@@H](O[C@H]2O[C@H]([C@H](C)N)CC[C@H]2N)[C@H](O)[C@@H]1N(C)C(=O)CN,-19.3% (inactive),–
NCCCNCCCCNC(=O)C(O)NC(=O)CCCCCCN=C(N)N (centres undefined),-11.3% (inactive),–
O=C(O)CC(O)(CC(=O)O)C(=O)O,-1.69% (inactive),–
COc1cc2[nH]c(C)c(CCN3CCN(c4ccccc4)CC3)c2cc1OC,-9.43% (inactive),–
CCC(C)C(C(=O)OCC[N+](C)(CC)CC)c1ccccc1 (centres undefined),-5.4% (inactive),–
CCCCCCCCCCCCCCCC(=O)OC[C@H](O)[C@H]1OC(=O)C(O)=C1O,-14.1% (inactive),–
